Bioassay records from PubChem.
p47phox inh: p47phox/p22phox peptide binding inhibitors, primary screen, biochemical, uHTS, NADPH oxidase regulatory subunit | inhibition, % at 24.7 µM | 0.53% of 220,000 active | Neutrophil cytosol factor 1 (Homo sapiens), P14598 | fluorescence polarization, 2 h;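 active means inhibition above about 30%, limit read from the data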
Target sequence (P14598 whole entry, looked up): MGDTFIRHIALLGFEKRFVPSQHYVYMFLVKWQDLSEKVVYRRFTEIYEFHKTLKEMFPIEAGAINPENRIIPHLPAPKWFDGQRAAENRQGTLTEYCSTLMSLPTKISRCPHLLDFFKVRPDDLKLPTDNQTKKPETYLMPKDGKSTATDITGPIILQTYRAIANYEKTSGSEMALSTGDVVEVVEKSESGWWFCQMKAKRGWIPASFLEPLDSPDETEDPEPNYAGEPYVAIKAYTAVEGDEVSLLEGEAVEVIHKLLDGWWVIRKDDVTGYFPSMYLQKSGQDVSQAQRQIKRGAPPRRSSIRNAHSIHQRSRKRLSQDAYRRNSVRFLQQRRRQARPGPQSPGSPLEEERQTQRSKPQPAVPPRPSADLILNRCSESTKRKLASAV
Bim-Mcl-1: inhibitors of Bim peptide binding to Mcl-1, primary screen, biochemical, bead-based flow cytometry, multiplex; Induced myeloid leukemia cell differentiation protein Mcl-1 (Homo sapiens), Q07820; Bim peptide-Mcl-1 binding; inhibition, % at 10 µM; 0.1% of 190,000 active; in the data active means inhibition above about 40%
Calpain2 inh: inhibitors of pig calpain II, primary screen, biochemical, fluorogenic peptide substrate, 1536-well; purified calpain II, 30 min; inhibition, % at 16 µM; 0.37% of 220,000 active; AID 1236, 2008;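 active means inhibition above about 50%, limit read from the data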
14-3-3 Bad PPI: inhibitors of 14-3-3 zeta/Bad binding, primary screen, biochemical, TR-FRET, bovine 14-3-3 zeta; 14-3-3 protein zeta/delta (Bos taurus), P63103; TR-FRET 14-3-3zeta/Dy647-pBad peptide displacement, 1 h; inhibition, % at 21.7 µM; 0.71% of 220,000 active; AID 781, 2007;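 active means inhibition above about 70%, limit read from the data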
Target sequence (P63103 whole entry, looked up): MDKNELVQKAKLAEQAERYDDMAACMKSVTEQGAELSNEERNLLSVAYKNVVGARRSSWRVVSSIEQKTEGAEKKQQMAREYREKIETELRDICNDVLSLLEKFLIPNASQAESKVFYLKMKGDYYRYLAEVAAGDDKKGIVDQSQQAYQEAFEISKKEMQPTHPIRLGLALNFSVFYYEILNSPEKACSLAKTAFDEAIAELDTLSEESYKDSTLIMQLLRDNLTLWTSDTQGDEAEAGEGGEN
Mcl1 Bid PPI: Mcl-1/Bid binding inhibitors, primary screen, biochemical, TR-FRET, 1536-well. Induced myeloid leukemia cell differentiation protein Mcl-1 (Homo sapiens), Q07820. TR-FRET Mcl-1/Bid-Dy647 peptide binding. inhibition, % at 21.7 µM. 0.97% of 220,000 active. AID 1021, 2008;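 active means compounds that cut the binding signal by more than half at the single screening dose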;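 further: His-tagged Mcl-1 with europium anti-His antibody binding Bid BH3 peptide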
Mcl1 Noxa PPI: Mcl-1/Noxa binding inhibitors, primary screen, biochemical, TR-FRET, 1536-well. TR-FRET Mcl-1/Noxa peptide binding, 2 h. AID 1022, 2008. inhibition, % at 21.7 µM. Induced myeloid leukemia cell differentiation protein Mcl-1 (Homo sapiens), Q07820. 1.5% of 220,000 active;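 active means compounds that cut the protein-peptide binding signal by more than 50% relative to plate controls in a single-dose test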;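 further: His-tagged Mcl-1 with rhodamine Noxa BH3 peptide and terbium anti-His antibody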
Each line names hits and unclear results; the compound was inactive in the other large screens. In the library only some 3.4% were active in any assay of this set; here they are far more common.

Cc1c(C(=O)/C=C/N(C)C)nnn1-c1ccc(Cl)cc1C#N	none (no result: Bim-Mcl-1)
C=CCn1c(SCC(=O)NNC(=O)Nc2ccc(C)cc2)nnc1-c1ccccc1	none (no result: Bim-Mcl-1)
CC1(C)C2CCC(C2)C1(C)NC(=O)CN1CCN(Cc2ccccc2)CC1 (stereo unspecified)	14-3-3 Bad PPI 72.3
O=C(NCC1CC1)c1ccc(Nc2nc3ccc(Br)cc3[nH]2)cc1	Mcl1 Noxa PPI 52
C/C=C\C=C/C(=O)Nc1cccc(C2=NOC3(C2)C[C@H](C(N)=O)N(C(=O)Cc2ccc([N+](=O)[O-])cc2)C3)c1 (stereo partly specified)	Mcl1 Noxa PPI 65 (no result: Bim-Mcl-1)
CC(=O)/C(N=Nc1ccc(-n2ccc(C(F)(F)F)n2)cc1)=C(\C)O	Calpain2 inh 93.0 (no result: Bim-Mcl-1)
O=C(C(c1ccccc1)c1ccccc1)N1CCOCC1	none
O=C(CSc1nc2ccc([N+](=O)[O-])cc2[nH]1)c1ccc2ccccc2c1	Mcl1 Noxa PPI 62
O=C(O)C(Cc1ccccc1)N1C(=O)/C(=C/c2cccc3ccccc23)SC1=S (stereo unspecified)	Calpain2 inh 56, Mcl1 Bid PPI 91, Mcl1 Noxa PPI 78
C/C(Cn1nnc2ccccc21)=N\NC(=O)c1ccc(Br)cc1	none
O=C1c2cccnc2C(Nc2ccccc2)N1Cc1ccco1 (stereo unspecified)	Mcl1 Bid PPI 60, Mcl1 Noxa PPI 60
CCCc1nnc(SCC(=O)N2CCCC2)n1Cc1ccco1	none
CCOC(=O)c1sc2ncn(/N=C/c3ccc(O)c(OC)c3)c(=O)c2c1C	Mcl1 Noxa PPI 53
O=C(COC(=O)c1cc(Cl)ccc1[N+](=O)[O-])Nc1cccc2ccccc12	none
COc1cc(C(=O)Nc2ccc(S(=O)(=O)N(C)c3ccccc3)cc2)cc(OC)c1OC	none
NS(=O)(=O)c1ccc(NC(=O)COC(=O)C23CC4CC(CC(C4)C2)C3)cc1	Calpain2 inh 58
CCNc1nc(NCC)nc(N/N=C/c2ccc(N(C)C)cc2)n1	none
O=C(NCCCn1ccnc1)C(=O)NCC1OCCCN1S(=O)(=O)c1ccccc1 (stereo unspecified)	none
COc1cc2nc(CN3CCN(C(c4ccccc4)c4ccccc4)CC3)[nH]c(=O)c2cc1OC	p47phox inh 63.0 (no result: Bim-Mcl-1)
O=C(CN1CCN(c2ccc(O)cc2)CC1)Nc1cc([N+](=O)[O-])ccc1Cl	Mcl1 Noxa PPI 99.0
Cc1cccc(Nc2sc(C(=O)c3cc4cc(Cl)ccc4o3)c(N)c2C#N)c1	Mcl1 Bid PPI 66, Mcl1 Noxa PPI 68 (no result: Bim-Mcl-1)
CCCCC[C@H](O)/C=C/[C@@H]1[C@@H](C/C=C\CCCC(=O)O)[C@@H](O)C[C@H]1O	none
Cc1ccc(N2CCN(C(=O)c3ccccc3)CC2)c(C)c1	p47phox inh 92
CN(C)c1ccc(NC(=O)COC(=O)c2cc(Cl)ccc2[N+](=O)[O-])cc1	Mcl1 Noxa PPI 53.5
COc1ccc(C(=O)n2nnc3ccccc32)cc1OC	none
COc1ccc(Oc2cc(C(F)(F)F)nc(N(C)C)n2)cc1	none
O=C(NCCO)c1ccc2nc(-c3ccco3)c(-c3ccco3)nc2c1	Mcl1 Noxa PPI 92
Nc1ncnc2oc(-c3ccco3)c(-c3ccco3)c12	Mcl1 Noxa PPI 82.1
COCC(O)CSc1nc(C)[nH]c1[N+](=O)[O-] (stereo unspecified)	Mcl1 Bid PPI 87
Cc1onc(-c2ccc(Cl)cc2)c1-c1ccnn1S(=O)(=O)c1cccc(C(F)(F)F)c1	none (no result: Bim-Mcl-1)
Cc1c(NC(=O)CSc2n[nH]c(=O)n2-c2ccccc2)c(=O)n(-c2ccccc2)n1C	none
Cc1cccc(NC(=S)NNC(=O)c2cc3c(s2)CCC(C)C3)c1C (stereo unspecified)	none
CCCCNC(=O)NCc1cnn(C)c1C	none
COC(=O)c1sccc1NC(=O)c1cc(C)on1	Mcl1 Bid PPI 63
CN(C)c1ccc(/C=N/NC(N)=S)cc1[N+](=O)[O-]	none
COc1ccc(C2=CC(=O)C=CC2=O)cc1	p47phox inh 58, Mcl1 Noxa PPI 87 (no result: Bim-Mcl-1)
c1ccc2[nH]c(SCc3cn4cccnc4n3)nc2c1	none
CCOC(=O)c1ccc(Nc2ccc(-c3ccc(OC)c(OC)c3)nn2)cc1	14-3-3 Bad PPI 81
Cc1ccc(/C([O-])=C(/C(=S)NCCN2CCOCC2)[n+]2ccccc2)cc1[N+](=O)[O-]	none
CC(C)CC1NC(=O)N(CC(=O)NC2CCCc3ccccc32)C1=O (stereo unspecified)	none
COc1ccc(CC(=O)NNC(=O)c2nn(Cc3ccccc3)c(=O)c3ccccc23)cc1OC	p47phox inh 142 (no result: Bim-Mcl-1)
Cc1cccc(C)c1NC(=S)/N=C/N(C)C	p47phox inh 91
Cc1cc(OCCCCn2ccnc2)cc(C)c1Cl	none
Cc1cc(C)c(C)c(S(=O)(=O)NCCCN2CCOCC2)c1C	14-3-3 Bad PPI 86
C#CCOCCOCCOCCNc1nc(N2CCN(C(=O)[C@H](Cc3cc4ccccc4[nH]3)n3cc([C@@H](N)C(C)CC)nn3)CC2)nc(N2CCN(C(=O)[C@H](CCCCN)n3cc([C@@H](N)CO)nn3)CC2)n1 (stereo partly specified)	none
O=C(CN1C(=O)c2ccccc2C1=O)Nc1ccc(-c2nc3ccccc3o2)cc1	Calpain2 inh 95.9
O=C(N/N=C/c1ccccn1)c1ccco1	none
Cc1ccc(-c2ccc(=O)n(CC(=O)N3CCN(c4cccc(C)c4)C(C)C3)n2)cc1 (stereo unspecified)	none
Nc1nnc(SCC(=O)c2ccc3ccccc3c2)s1	p47phox inh 92.4
CC(C)(C)NC(=O)COC(=O)c1ccc(Cl)nc1	none
CCC1=NN2C(=N)/C(=C\c3ccc(OCc4cc(=O)n5nc(CC)sc5n4)c(OC)c3)C(=O)N=C2S1	Mcl1 Noxa PPI 94
COc1ccc(CN2C(=O)c3cccnc3C2Nc2ccc(C)cc2)cc1 (stereo unspecified)	none
CCOc1ncccc1C(=O)Nc1nc(SC)ns1	none
C=CCNc1nc(-c2ccc(O)c(C(N)=O)c2)cs1	14-3-3 Bad PPI 76
CCn1c2ccccc2c2cc(NC(=O)c3coc(=O)c(Br)c3)ccc21	Mcl1 Noxa PPI 69 (no result: Bim-Mcl-1)
COc1ccc(-c2c(C#N)c(N)nc3sc(C(=O)c4ccccc4)c(N)c23)cc1	none
CN(C)C(=O)N1CCC(C(=O)N2CCCC(C(=O)c3cccc4ccccc34)C2)CC1 (stereo unspecified)	none
CCc1cc2c(SCC#N)ncnc2s1	none
Clc1ccc(-c2nnc3sc(-c4ccc(Br)o4)nn23)cc1	none
COc1ccccc1CNC(=O)C(NS(=O)(=O)c1ccc2c(c1)OCCO2)C(C)C (stereo unspecified)	none
O=C(COc1ccccc1-c1ccccc1)NCc1cccc(Cl)c1	none
COc1ccc(N2CCN(c3oc(-c4ccccc4OC)nc3C#N)CC2)cc1	p47phox inh 54
O=S1(=O)CCN(Cc2ccccc2C(F)(F)F)CC1	none
